Screens from PubChem BioAssay.
Most compounds without a hit are left out; they make up all but 6.5% or so of the library.
FMDV inh = High Throughput Screening for Foot and Mouth Disease Virus Antivirals. actives 1.2% (n = 410,000). FMDV antiviral cell-based qHTS. Potency, µM (highest dose often 57.9 µM), for inactives: at the top dose activity change, negative = inhibition, most hits filed as inhibitors; calls by dose curve; tested in HEK293T cells; note: read-out not given here; potency is the fitted concentration of half-maximal effect; nearly all actives have a fitted effect of over 45% in size
HCMV antiviral = qHTS Assay for inhibitors of the human cytomegalovirus (HCMV); HFF cells, HCMV-luciferase reporter, 72 h; active compounds read low; activity change, negative = inhibition, % at 57.5 µM; actives 4.5% (n = 410,000); AID 1259415, 2018; in the data active = activity change below about -60%; inconclusive = no clear call, values can overlap the other calls; inactive = above about -39%
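Two compound doses tested in HFFs infected with HCMV-luciferase, MOI 1 PFU/cell, 72 h at 37C. Lysate luminescence read with OneGlo; data normalized against buffer-only and 10uM Salinomycin inhibitor controls.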
MARV entry inh = qHTS for inhibitors of binding or entry into cells for Marburg Virus. Marburg virus pseudotyped entry inhibition, cell reporter. actives 1.8% (n = 300,000). Potency, µM (highest dose often 37.8 µM), inactives show at the highest dose activity change, negative = inhibition, hits mostly inhibitors; calls by dose curve; tested in HEK293 cells; note: potency is the fitted concentration of half-maximal effect
LASV entry inh = qHTS for Inhibitors of binding or entry into cells for Lassa Virus; actives 1.2% (n = 300,000); AID 540256, 2011; Lassa virus pseudotype entry inhibition, cell reporter; Potency, µM (titrated, usually from 37.9 µM), inactives show at the top dose activity change, negative = inhibition, most hits filed as inhibitors; calls by dose curve; tested in HEK293 cells; note: potency is the fitted concentration of half-maximal effect; nearly all actives have a fitted effect of over 50% in size
Vaccinia Venus = qHTS for Stage-Specific Inhibitors of Vaccinia Orthopoxvirus: Venus Reporter Primary qHTS; Vaccinia virus Venus reporter expression, fluorescence; Potency, µM (doses to about 36.5 µM), for inactives: at the highest dose activity change, negative = inhibition, most hits filed as inhibitors; actives 0.46% (n = 330,000); calls by dose curve; tested in A549 cells; note: potency is the fitted concentration of half-maximal effect; nearly all actives have a fitted effect of over 30% in size
VACV mCherry inh = qHTS for Stage-Specific Inhibitors of Vaccinia Orthopoxvirus: mCherry Reporter Primary qHTS; Vaccinia virus mCherry reporter infection, fluorescence; AID 720579, 2013; actives 0.63% (n = 310,000); Potency, µM (titrated, usually from 36.5 µM), for the others: at the top dose activity change, negative = inhibition, most hits filed as inhibitors; calls by dose curve; tested in A549 cells; note: potency is the fitted concentration of half-maximal effect; nearly all actives have a fitted effect of over 35% in size
* hit, by the source's call; [ ] = dose if it differs, or a comment. % is set by controls: 0 for no effect and ±100 for the full control effect.

CCOC(=O)[C@H]1CCCN(c2nc3ccccc3nc2[C@@H](C#N)C(=O)O[C@@H](C)COC)C1 was read as MARV entry inh -2%.
For Cc1nnc2ccc(-c3cccc(C(F)(F)F)c3)nn12 the results were FMDV inh -10%, HCMV antiviral -32, Vaccinia Venus -14% and VACV mCherry inh -13%.
Screening CC12CCC(=O)N1C(C(=O)NNC(=O)c1ccccc1Cl)CS2 (stereo not given) returned FMDV inh -10% and HCMV antiviral -90*.
For OCCN1CCN(Cc2ccc3c(c2)CN(Cc2cnc(-c4ccccc4)s2)CCO3)CC1 the results were FMDV inh -11%, Vaccinia Venus -5% and VACV mCherry inh -11%.
Screening CCOC(=O)c1c(C)[nH]c(C=O)c1Cc1cccc(Cl)c1 returned FMDV inh 0%, HCMV antiviral -36, MARV entry inh inconclusive, LASV entry inh 6.3µM*, Vaccinia Venus inconclusive and VACV mCherry inh -6%.
Screening Cc1ccc(OCC(=O)c2cc(C)n(Cc3cccs3)c2C)c([N+](=O)[O-])n1 returned FMDV inh 18µM*, HCMV antiviral -94*, MARV entry inh inconclusive, LASV entry inh inconclusive, Vaccinia Venus inconclusive and VACV mCherry inh inconclusive.
`Cc1cccc(-n2ncc3c2CCCC3NC(=O)CN2CCCC2=O)c1C` (stereo not given) gave FMDV inh -10%, HCMV antiviral 66, MARV entry inh inconclusive, LASV entry inh inconclusive, Vaccinia Venus -16% and VACV mCherry inh -12%.
For CC(C)Cn1c(N)c(C(=O)COC(=O)c2ccc(Br)cc2)c(=O)n(C)c1=O the results were FMDV inh 32µM* and HCMV antiviral -30.
`COc1ccc(CCN(C)Cc2c(O)ccc3cc(Br)ccc23)cc1OC` gave FMDV inh inconclusive, HCMV antiviral -77*, MARV entry inh inconclusive, LASV entry inh 4%[46.1 µM], Vaccinia Venus -7% and VACV mCherry inh -16%.
`COc1ccc(C(=O)NCC(c2cccnc2)N2CCN(c3ccccc3OC)CC2)cc1OC` (stereo not given) gave FMDV inh inconclusive, HCMV antiviral 14, MARV entry inh -3%, Vaccinia Venus -12% and VACV mCherry inh -4%.
For CC(=O)N1CCCc2cc(S(=O)(=O)N3CCCC(C(=O)Nc4ccc(C)c(F)c4)C3)ccc21 (stereo not given) the results were FMDV inh inconclusive, HCMV antiviral -38, LASV entry inh -25%[46.1 µM], Vaccinia Venus -16% and VACV mCherry inh -11%.
CC(C)Cn1c(N)c(C(=O)CSc2ccccc2)c(=O)n(C)c1=O was read as FMDV inh 20µM*, HCMV antiviral -29, MARV entry inh inconclusive, LASV entry inh 1%, Vaccinia Venus -22% and VACV mCherry inh inconclusive.
For Cc1oc(-c2ccccc2NC(=O)c2cccnc2)nc1CNC(=O)C1CCCCCN1C (stereo not given) the results were FMDV inh -22%, Vaccinia Venus -12% and VACV mCherry inh inactive.
Screening NS(=O)(=O)c1ccc(N=Nc2c(O)[nH]c3ccc(Cl)cc23)cc1 returned LASV entry inh 2.8µM*.
`Cc1ccc(C(=O)C[n+]2ccc(Cc3ccccc3)cc2)cc1` gave FMDV inh -17%, HCMV antiviral -88*, MARV entry inh inconclusive, LASV entry inh inconclusive, Vaccinia Venus -7% and VACV mCherry inh -14%.
`COc1cc([C@@H]2c3cc4c(cc3C[C@H]3COC(=O)[C@@H]32)OCO4)cc(OC)c1O` gave Vaccinia Venus inconclusive and VACV mCherry inh 10µM*.
`CCOC(=O)[C@]12Cc3ccccc3[C@H]1N(C(C)C)C(=O)c1ccccc12` gave FMDV inh 18µM*, HCMV antiviral -105*, Vaccinia Venus inconclusive and VACV mCherry inh inconclusive.
CCOc1ccc(-c2[nH]ncc2-c2ccccc2)c(O)c1 was read as FMDV inh -19% and HCMV antiviral inconclusive.
O=C(CSc1nnc2c(n1)[nH]c1ccc(F)cc12)Nc1ccccc1F was read as FMDV inh -18%, HCMV antiviral -27, MARV entry inh 22%[46.1 µM], LASV entry inh inconclusive, Vaccinia Venus -16% and VACV mCherry inh inactive.
Fc1cccc(Cc2c(-c3ccco3)nc3ccc(Br)cn23)c1 was read as FMDV inh 35µM*, HCMV antiviral 57, Vaccinia Venus 2% and VACV mCherry inh 5%.
For Cc1ccc(N=Nc2ccc(O)c3ncccc23)cc1C the results were FMDV inh 41% and HCMV antiviral -98*.
For Cc1nc(SCCC(=O)O)c2cc(-c3ccccc3)sc2n1 the results were FMDV inh inconclusive, HCMV antiviral -36, MARV entry inh 4µM*, LASV entry inh inconclusive, Vaccinia Venus -8% and VACV mCherry inh inactive.
Cn1cc(CCNCc2cn[nH]c2-c2ccc(-c3ccccc3)cc2)cn1 was read as FMDV inh 16%, HCMV antiviral 33, MARV entry inh inconclusive, LASV entry inh inconclusive, Vaccinia Venus -13% and VACV mCherry inh -21%.
COC(=O)C1CCN(Cc2ccc3c(c2)CN(C(=O)c2cc(C)oc2C)CCO3)CC1 was read as FMDV inh -7%, Vaccinia Venus 1% and VACV mCherry inh -6%.
COc1ccc2c(c1)OC[C@H]1[C@H]2N2C(=O)c3ccc(F)cc3NC(=O)[C@@]2(C)[C@H]1c1ccccc1 was read as FMDV inh inconclusive, HCMV antiviral 119, Vaccinia Venus inconclusive and VACV mCherry inh 18µM*.
`COc1ccc(-c2cc(-c3ccccc3)nc(N)n2)c(O)c1` gave FMDV inh 12%, HCMV antiviral 12, MARV entry inh inconclusive, LASV entry inh inconclusive, Vaccinia Venus inconclusive and VACV mCherry inh inconclusive.
`COc1ccc(NC(=O)C2Cc3c(-c4cccc(F)c4)ccnc3O2)cc1OC` (stereo not given) gave FMDV inh 16µM*, HCMV antiviral -76*, Vaccinia Venus -20% and VACV mCherry inh -3%.
Screening CCc1nn(CC(=O)N2CCCCC2)c(=O)c2cc3occc3n12 returned FMDV inh -18%, HCMV antiviral 3, MARV entry inh 2%[46.1 µM], LASV entry inh inconclusive, Vaccinia Venus 4% and VACV mCherry inh -4%.
